As usually defined, the inhibition is the relative decrease from the control value, in per cent.

Where “and” joins values, the source holds several entries; their conditions need not be identical. Identical values can stand only once. About 920 (0.42%) of roughly 220,000 compounds were called active. The entries come from a sample that favours actives as a whole. Values without a mark were called inactive. No stated cut-off is given here; in the data, active means inhibition above about 15%; inactive means the rest.

The target of the assay is Transitional endoplasmic reticulum ATPase (Homo sapiens) (UniProt P55072). Briefly: inhibitors of human p97 ATPase, primary screen, biochemical (AID 1481).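 Further: 0% = DMSO vehicle and 100% = wells lacking enzyme.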 Particulars: recombinant p97 ATPase, Kinase-Glo ATP luminescence, 3 h; at 8 µM; hits give high values. In general terms: Kinase-Glo measures the ATP left after a reaction by luminescence.
Sequence of Transitional endoplasmic reticulum ATPase (Homo sapiens) (P55072 whole entry, looked up): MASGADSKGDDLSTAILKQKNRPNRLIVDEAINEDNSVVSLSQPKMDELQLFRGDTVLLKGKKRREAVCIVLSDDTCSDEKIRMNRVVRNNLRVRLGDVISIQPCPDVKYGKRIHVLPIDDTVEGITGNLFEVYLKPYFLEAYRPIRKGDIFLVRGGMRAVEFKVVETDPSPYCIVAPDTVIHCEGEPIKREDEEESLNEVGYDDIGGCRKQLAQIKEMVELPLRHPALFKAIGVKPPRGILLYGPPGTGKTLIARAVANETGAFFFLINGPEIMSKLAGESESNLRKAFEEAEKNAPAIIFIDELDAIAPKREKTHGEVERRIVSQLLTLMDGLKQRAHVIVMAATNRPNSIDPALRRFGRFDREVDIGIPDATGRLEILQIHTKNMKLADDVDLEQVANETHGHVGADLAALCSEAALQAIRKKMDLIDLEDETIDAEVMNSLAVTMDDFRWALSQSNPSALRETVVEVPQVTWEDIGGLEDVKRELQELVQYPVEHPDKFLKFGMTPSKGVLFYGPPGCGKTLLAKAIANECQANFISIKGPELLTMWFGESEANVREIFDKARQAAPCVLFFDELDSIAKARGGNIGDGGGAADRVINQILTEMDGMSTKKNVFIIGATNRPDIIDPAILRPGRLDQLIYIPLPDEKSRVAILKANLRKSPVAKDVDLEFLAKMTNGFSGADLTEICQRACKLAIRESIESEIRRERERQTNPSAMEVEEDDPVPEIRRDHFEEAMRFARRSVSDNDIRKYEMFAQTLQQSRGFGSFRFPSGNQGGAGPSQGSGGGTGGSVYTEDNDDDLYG
On to `C=CCNCCCCOc1ccccc1`, for which the inhibition was -1.97%.

On to `Cc1nn(Cc2ccccc2)c2c1C(c1ccccc1)C(C#N)=C(N)O2` (centres undefined), for which the inhibition was 10.6%.

As for `COc1cccc(NC(=S)NCc2ccco2)c1`, the inhibition is 3.44%.

For `Oc1ccc(N=Cc2c(O)ccc3ccccc23)cc1`, the inhibition was 9.71%.

In the case of `CN1CCN(/N=C2/C(=O)Nc3ccc([N+](=O)[O-])cc32)CC1`, the inhibition is -0.51%.

As to `Cc1[nH][nH]c(=O)c1C(c1ccc(-c2ccc(Cl)cc2)o1)c1c(C)[nH][nH]c1=O`, the inhibition is 18.4% (active).

Take `Nc1ccc2nc3c(=O)[nH]c(=S)[nH]c3nc2c1`: the inhibition was 39.2% (active).

As for `CC(=O)Nc1nc2c(s1)C(=O)NCC(C)(C)C2`, the inhibition was 0.86%.

As to `CC(Oc1ccccc1F)C(=O)NN` (centres undefined), the inhibition is -4.14%.

As to `CCOc1cc(/C=N/O)cc(Br)c1OC`, the inhibition was 7.25%.

With `O=C(CSc1nc2ccc([N+](=O)[O-])cc2[nH]1)c1ccc(Cl)cc1`, the inhibition was 2.81%.

With `C#CCOCCOCCOCCNc1nc(N2CCN(C(=O)[C@H](CCCCN)n3cc([C@@H](N)C(C)CC)nn3)CC2)nc(N2CCN(C(=O)[C@H](Cc3ccc(O)cc3)n3cc([C@@H](N)C(C)CC)nn3)CC2)n1` (some centres undefined), the inhibition is 13.3%.

`COc1ccc(CS(=O)/C(Cl)=C(/Cl)C(=O)Nc2ccc(OC)nc2)cc1` (centres undefined): the inhibition was 22% (active).

In the case of `Cc1cc(C)c(C#N)c(N2CCC(C(N)=O)CC2)n1`, the inhibition was 3.21%.

As to `COc1ccc(C(=O)O/N=C(\N)Cc2ccc(Cl)cc2Cl)cc1OC`, the inhibition was -0.33%.

As for `O=[N+]([O-])c1cc(Cl)cc(/C=N/NC(=S)Nc2cc(S(=O)(=O)N3CCOCC3)ccc2Cl)c1O`, the inhibition is 14.6% (active).

For `Fc1ccc(CNCc2ccc(Br)cc2)cc1`, the inhibition is 9.11%.

Consider `O=C(CCCn1c(=O)[nH]c2cc(Cl)ccc2c1=O)NCCN1CCN(c2ccccc2)CC1`, for which the inhibition is 1.79%.

In the case of `CN1C(=O)C(CC(=O)Nc2ccccc2)S/C1=N/c1nccs1` (centres undefined), the inhibition is 6.76%.

As for `O=C(/C=C/c1ccc(Cl)c([N+](=O)[O-])c1)c1cccnc1`, the inhibition is -0.11%.

For `CCOc1ccc(C(c2c(C)[nH][nH]c2=O)c2c(C)[nH][nH]c2=O)cc1OCC`, the inhibition was -3.3%.

As for `COc1ccccc1N1CCN(C(=O)C(=O)N/N=C/c2ccccc2F)CC1`, the inhibition was 0.1%.

With `O=C(/C=C/c1ccc(Cl)c([N+](=O)[O-])c1)c1ccc(O)cc1`, the inhibition was 19.3% (active).

Turning to `O=C(c1ccc(OC2CCN(C(=O)c3cccnc3)CC2)cc1)N1CCCCCC1`, the inhibition is -2.04%.

Turning to `CC1CCN(c2ccc([N+](=O)[O-])c(SCCO)c2)CC1`, the inhibition was 7.8%.

For the molecule `CCN1CCc2nc(NC(=O)c3cc(F)c(F)cc3Cl)sc2C1`, the inhibition is 4.45%.

With `O=C1N(c2ccc(Cl)cc2)C(c2ccc(Cl)cc2)N2CCCN12` (centres undefined), the inhibition was 4.79%.

Take `CCOC(=O)C(C)n1cnc2sc(C)c(C)c2c1=O` (centres undefined): the inhibition is -1.18%.

Turning to `CC(=O)c1cc(C#N)c(N2CCCCC2)nc1C`, the inhibition was -1.2%.

On to `O=C(NCCCO)/C(=C\C=C\c1ccccc1)NC(=O)c1ccccc1Cl`, for which the inhibition is 6.57%.

As for `Cc1nnc2n1N=C(c1ccc3c(c1)NC(=O)CO3)CS2`, the inhibition is 4.3%.

`Cc1ccccc1OCCC(=O)Nc1c(C)n(C)n(-c2ccccc2)c1=O`: the inhibition is 3.48%.

Consider `O=C(Nc1ccccc1Cl)c1ccc2nsnc2c1`, for which the inhibition is 2.33%.

For `O=C(N/N=C/c1ccccc1O)/C(=C/c1ccccc1)CCO`, the inhibition was 2.01%.

Regarding `COc1ccccc1C(=O)Nc1nc2nc(-c3ccccc3)cc(=O)n2[nH]1`, the inhibition is 14.8% (active).

For `Oc1ccc2ccccc2c1C=Nc1ccccc1`, the inhibition is 4.59%.

Take `COCCNc1nc2nonc2nc1N(C)Cc1ccc(C)cc1`: the inhibition is -0.9%.

Take `Cc1ccc(C(=O)N/C(=C/c2cccs2)C(=O)N2CCCCC2)cc1`: the inhibition was 1.51%.

Regarding `CCOc1ccc(/C=N/Nc2nncc(-c3ccccc3)n2)cc1OC`, the inhibition was 0.88%.

Regarding `CC(C)Cn1c(N)c(C(=O)NCc2cccs2)c2nc3ccccc3nc21`, the inhibition was 4.74%.

As for `CC(=O)Nc1ccc(CC#N)cc1`, the inhibition was 3.27%.

Take `Cn1c(SCC(=O)C(C)(C)C)nnc1-c1ccccn1`: the inhibition is -4.36%.

Turning to `Cc1cc(C)c2cc(CN(Cc3nnnn3Cc3ccc(F)cc3)C3CCCC3)c(=O)[nH]c2c1`, the inhibition is 28.6% (active).

As to `C#CCOCCOCCOCCNc1nc(N2CCN(C(=O)[C@H](Cc3ccc(O)cc3)n3cc(C(N)CC(C)C)nn3)CC2)nc(N2CCN(C(=O)[C@H](CCC(=O)O)n3cc(C(N)[C@H](C)CC)nn3)CC2)n1` (some centres undefined), the inhibition was -3.1%.

Turning to `COc1ccc(C(C(=O)NC2CCCCC2)N(C(=O)Cc2c[nH]c3ccccc23)c2ccccc2)cc1OC` (centres undefined), the inhibition was 14.6% (active).

Turning to `CC(C(=O)O)n1cnc2sc3c(c2c1=O)CCCC3` (centres undefined), the inhibition was 19.5% (active).

Turning to `COc1ccccc1C1C(C#N)=C(N)Oc2c1c(-c1ccccc1)nn2-c1ccccc1` (centres undefined), the inhibition is 27.6% (active).

Take `CCc1nn(CCCN2CCN(c3cccc(Cl)c3)CC2)c(=O)n1CCOc1ccccc1`: the inhibition was -5.07%.

As for `O=C(c1nnc(-c2ccc(Cl)cc2)o1)C1CCCC1`, the inhibition is -6.78%.

Consider `COC(=O)Cn1nc(-c2ccccc2)c2cc(Cl)ccc21`, for which the inhibition was -5.36%.

For `COc1ccccc1-n1c(-c2cc(-c3ccco3)[nH]n2)n[nH]c1=S`, the inhibition was 6.44%.

As to `CCOc1nc(OCC)nc(-n2cc(-c3ccccc3)nn2)n1`, the inhibition was 24.2% (active).

Take `O=C(COc1ccc(/C=N/NS(=O)(=O)c2ccccc2)cc1)NCCc1ccccc1`: the inhibition is 0.13%.

As to `CCOC(=O)N1CCC(NC(=O)COc2cc(=O)n(C)c3ccccc23)CC1`, the inhibition was -0.15%.

`O=C(NCCc1ccccn1)c1cccnc1Oc1ccc(Cl)cc1`: the inhibition was -3.2%.

As to `O=C(NCCc1ccccc1)Oc1ccc(Cl)cc1`, the inhibition was -1.73%.

`Fc1ccccc1/C=C1\CCCC2=C1Nc1ncnn1C2c1ccccc1F` (centres undefined): the inhibition was 3.82%.

As to `Cc1ccc(C(C[N+](=O)[O-])c2c(C)cc3ccccn23)cc1` (centres undefined), the inhibition is -4.06%.

Take `CC(C)CNC(=O)/C=C/C(=O)O`: the inhibition was 1.63% and 0.6%.

Values taken from PubChem BioAssay AID1481 (The Scripps Research Institute Molecular Screening Center, 2009).
